Screens from PubChem BioAssay.
In the library only some 3.5% were active in any assay of this set; here they are far more common.
TEAD-YAP inh: TEAD-YAP interaction inhibition, primary screen, TEAD-YAP interaction inhibitor project, luminescence, HEK-TIYL cells; inhibition, % at 9.12 µM; 640,000 compounds, 1.4% hits; TEAD-Gal4/YAP UAS-luciferase luminescence; AID 1259422, 2018; in the data active = inhibition above about 32%
MITF inh: MITF inhibitors, primary screen, biochemical, AlphaScreen, human; Microphthalmia-associated transcription factor (Homo sapiens), O75030; 650,000 compounds, 0.91% hits; inhibition, % at 2.6 µM; AlphaScreen MITF homodimerization, bead proximity signal; in the data active = inhibition above about 50%
GPR151 ag: activators of human GPR151, primary screen, cell-based, PathHunter beta-arrestin, luminescence; AID 1508602, 2020; 650,000 compounds, 1% hits; G-protein coupled receptor 151 (Homo sapiens), Q8TDV0; activation, % at 11.2 µM; PathHunter beta-arrestin GPR151 cells; in the data active = activation above about 4.9%
Target sequence (Q8TDV0 whole entry, looked up): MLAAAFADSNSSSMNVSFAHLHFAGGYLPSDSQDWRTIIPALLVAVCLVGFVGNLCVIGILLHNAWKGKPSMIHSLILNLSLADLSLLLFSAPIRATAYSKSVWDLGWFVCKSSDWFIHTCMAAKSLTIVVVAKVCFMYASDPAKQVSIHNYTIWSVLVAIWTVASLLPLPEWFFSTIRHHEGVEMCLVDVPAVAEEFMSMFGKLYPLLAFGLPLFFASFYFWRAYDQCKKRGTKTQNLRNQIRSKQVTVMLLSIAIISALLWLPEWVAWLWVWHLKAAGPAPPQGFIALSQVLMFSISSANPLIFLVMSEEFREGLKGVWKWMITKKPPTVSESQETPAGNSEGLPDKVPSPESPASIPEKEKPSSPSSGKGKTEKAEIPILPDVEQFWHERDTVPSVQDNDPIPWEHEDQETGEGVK
FBW7 activator: FBW7 E3 ligase activators, primary screen, biochemical, AlphaScreen, human; AlphaScreen FBW7–phospho-cyclin E peptide binding, activator screen; normalized activity (activation), % at 26.1 µM; 650,000 compounds, 0.13% hits; AID 1259310, 2017; in the data active = normalized activity above about 1.9%;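 also: purified mutant Fbw7 with reduced substrate affinity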
GPR151 confirm: GPR151 activators, triplicate retest, confirmation, cell-based, PathHunter beta-arrestin, luminescence | AID 1508609, 2020 | 6,700 tested, under 10 active | GPR151 PathHunter beta-arrestin cells, 90 min; % of EA-reagent control over plate median | shares compounds with GPR151 ag | activation, % at 11.2 µM;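 active = mean percent activation across replicates above the confirmation screen cutoff of 4.91%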
GPR119 ag: GPR119 activators in beta-arrestin cells, counter-screen for GPR151 activator project, cell-based, PathHunter beta-arrestin, luminescence, triplicate; shares compounds with GPR151 ag; 6,700 compounds, 0.3% hits; AID 1508611, 2020; activation, % at 11.2 µM; 90 min; 0 = compound-well median, 100 = enzyme-acceptor control;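 active = mean percent activation in the counterscreen above 29.09%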;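 also: counterscreen on off-target GPR119 to flag nonselective hits from the GPR151 activator screen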
Each line names hits and unclear results; the compound was inactive in the other large screens (follow-up assays come after a bar, where shown); ! = not confirmed by another sample.

O=C(Cn1ncc2ccccc21)NCc1ccc(Cl)cc1	none
C/C(N)=C(/C#N)C(=O)COC(=O)c1ccc(COc2ccc3c(C)cc(=O)oc3c2)cc1	GPR151 ag 5.3 | GPR151 confirm inactive | GPR119 ag inactive
COc1ccc(CCNC(=O)CSc2nc3nc(C)c(Cc4ccc(F)cc4Cl)c(C)n3n2)cc1OC	none
O=C1Nc2cc(C(=O)N3CCN(c4ccccn4)CC3)ccc2NC1CS(=O)(=O)Cc1cccc(F)c1 (stereo unspecified)	none
COc1ccc(S(=O)(=O)Oc2ccc(C=C3C(=O)NC(=O)NC3=O)cc2)cc1	GPR151 ag 5.3 | GPR151 confirm inactive | GPR119 ag inactive
COc1ccc(-c2nnc(SCC(=O)NCc3ccco3)n2-c2ccccc2)cc1OC	none
Cc1c(Cl)cccc1NC(=O)C(=O)NC(C)c1ccccc1 (stereo unspecified)	none
COc1ccc(Cl)cc1-n1c(SCc2ccccc2F)nc2[nH]ncc2c1=O	none
CCCCN(CC)S(=O)(=O)c1ccc(C(=O)Nc2sc3c(c2C(=O)OCC)CCN(C(C)C)C3)cc1	GPR151 ag 5.6 | GPR151 confirm inactive | GPR119 ag inactive
O=C(NCCCN1CCCC1=O)c1cccc(-c2ccc(C(=O)NC3CC3)cc2)c1	GPR151 ag 6.1 | GPR151 confirm inactive | GPR119 ag inactive
CS(=O)(=O)Nc1ccccc1Oc1ccccc1	GPR151 ag 7.9 | GPR151 confirm inactive | GPR119 ag inactive
CCO/C(C)=C/c1oc2ccc(-c3ccccc3)cc2[n+]1CCCS(=O)(=O)O	GPR151 ag 5.6 | GPR151 confirm inactive | GPR119 ag inactive
O=S(=O)(NC1CCCCCCC1)c1ccccc1	none
CCOC(=O)c1cc2c(c(CSc3nc4ccccc4c(=O)n3Cc3cccs3)c1)OCOC2	none
O=C(Nc1ccc2c(c1)OCCO2)Nc1nnc(N2CCCC2)s1	GPR151 ag 5.7 | GPR151 confirm inactive | GPR119 ag inactive
COc1nc(Cl)nc(N2CCCCC2C)n1 (stereo unspecified)	none
O=[N+]([O-])c1c(N2CCCCCC2)ncnc1N1CCCCCC1	none
COc1ccc(S(=O)(=O)N(CC(=O)NCc2cccnc2)C2CCCCC2)cc1OC	GPR151 ag 5.2 | GPR151 confirm inactive | GPR119 ag inactive
CCCc1ccc(-c2ccc(C(=O)Oc3ccc(F)cc3)cc2)nc1	none
Cc1cc(NC(=O)NC(=O)c2ccc(Cl)c(Cl)c2)n[nH]1	GPR151 ag 6.6 | GPR151 confirm inactive | GPR119 ag inactive
COc1cccc(OC)c1NC(=O)NC(=O)c1c(OC)c(Cl)cc([N+](=O)[O-])c1OC	none
N#Cc1ccc(C(=O)Nc2nnc(-c3ccccn3)o2)cc1	none
COC(=O)c1ccc(COC(=O)/C=C/c2ccc([N+](=O)[O-])cc2)cc1	none
CC(=O)NC(NC(=O)c1ccc(Cl)cc1)C(Cl)Cl (stereo unspecified)	GPR151 ag 6.9 | GPR151 confirm inactive | GPR119 ag inactive
CN(C)c1ccc(/C=N/NC(=O)CNc2ccc(Br)cc2)cc1	none
Cc1ccc(-c2csc3nc4c5ccccc5c(NCCOCCO)nn4c(=O)c23)cc1	GPR151 ag 8.4 | GPR151 confirm inactive | GPR119 ag inactive
CCCCCn1c(SCc2cccc(Cl)c2)nc2cc(C(=O)NC3CCCCC3)ccc2c1=O	none
Cc1ccc(NC(=O)c2cccs2)cc1NC(=O)c1cnccn1	GPR151 ag 5.9 | GPR151 confirm inactive | GPR119 ag inactive
CCC(=O)N1C(=O)CC(C)N(C(=O)CC)c2ccccc21 (stereo unspecified)	GPR151 ag 5.9 | GPR151 confirm inactive | GPR119 ag inactive
CC1=C(c2ccc(C)cc2)S(=O)(=O)N=C1Nc1ccc(C)cc1	none
Cc1ccc(C(=O)O)cc1NC(=S)NC(=O)CC(C)C	none
O=C(NC1CCOC1)c1cc(COc2ccc3ncccc3c2)on1 (stereo unspecified)	GPR151 ag 5.2 | GPR151 confirm inactive | GPR119 ag inactive
COCCNCCOCCOc1ccc(C(C)(C)C)cc1C	none
COc1ccc(CC(=O)Nc2cccc(C)c2C)cc1OC	none
CCOC(=O)C1=C(C)N=c2s/c(=C\c3cc(Br)ccc3OC(C)=O)c(=O)n2C1c1cccs1 (stereo unspecified)	none
COc1ccc(Oc2ccc(N3C(=O)c4cccc([N+](=O)[O-])c4C3=O)cc2)cc1	none
CC1=NN(C(=O)c2cccc([N+](=O)[O-])c2)C(C)(O)C1 (stereo unspecified)	none
COC(=O)c1ccc(/C=N/NC(=O)c2cc(-c3cccs3)[nH]n2)cc1	GPR151 ag 7.4 | GPR151 confirm inactive | GPR119 ag inactive
O=C(Nc1cc([N+](=O)[O-])ccc1O)c1ccccc1	none
CCCCOc1ccc(C(=O)Nc2sc(C)c(C)c2C#N)cc1	GPR151 ag 8.3 | GPR151 confirm inactive | GPR119 ag inactive
COc1ccc(CC(=O)NNC(=O)CSc2nc(C)c(C)c(=O)[nH]2)cc1	GPR151 ag 6.3 | GPR151 confirm inactive | GPR119 ag inactive
O=C(Nc1ccc2[nH]ncc2c1)[C@H]1CCCN1C(=O)C(O)c1ccc(Cl)cc1 (stereo partly specified)	none
CC1CCN(C(=O)CSCC(=O)Nc2nc(-c3ccccc3)cs2)CC1	none
CC1(C)CC(=O)C2=C(C1)Nc1cc(C(=O)c3ccccc3)ccc1N1C(=O)c3ccccc3C21 (stereo unspecified)	GPR151 ag 5.1 | GPR151 confirm inactive | GPR119 ag inactive
CCOc1ccccc1NC(=O)C(C)Oc1cccc(Cl)c1 (stereo unspecified)	none
COc1ccccc1C(=O)Nc1ccccc1-c1nnn(CC(=O)NCc2ccco2)n1	GPR151 ag 5.3 | GPR151 confirm inactive | GPR119 ag inactive
CN(Cc1ccccc1)c1ncnc(N)c1[N+](=O)[O-]	none
CCOc1cc(C=C2C(=O)NC(=O)NC2=O)ccc1OS(=O)(=O)c1ccc(OC)cc1	GPR151 ag 6.0 | GPR151 confirm inactive | GPR119 ag inactive
COc1cc(Br)cc(/C=N/NC(=S)Nc2cccc(C(=O)O)c2)c1O	none
CCn1cc(Br)c(C(=O)Nc2cccc(SC)c2)n1	GPR151 ag 6.4 | GPR151 confirm inactive | GPR119 ag inactive
Cc1ccc(NC(=O)C(C)(C)C)c([N+](=O)[O-])c1	none
CCc1nc(N)c(C#N)c(-c2ccc([N+](=O)[O-])cc2)c1C	GPR151 ag 5.3 | GPR151 confirm inactive | GPR119 ag inactive
O=C(NCCCN1CCCCCC1)C(c1ccccc1)C1CCCCC1 (stereo unspecified)	GPR151 ag 5.3 (no result: TEAD-YAP inh) | GPR151 confirm inactive | GPR119 ag inactive
